Test results as given in the supplement of paper PMC11417369.
± gives the standard deviation of the averaged measurements. Whole data set: some 25,000 sequences, median “ln(normalized median fluorescence intensity)” near 10, cut for the highest 2% near 12. For the sample, the highest values were picked, then their nearest neighbours and some sequences at random.

system: PfAP2-G AP2 domain (GST-tagged); assay: gcPBM binding intensity (ln(normalized median fluorescence intensity)); higher = stronger DNA binding
In short: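 Each value is the highest Masliner-normalised natural-log median intensity across replicate spots of either orientation of a probe. The probes were primer-extended double-stranded 36-bp intergenic genomic sequences on an Agilent 4 × 180k array, alongside negative controls, exposed for 1 h to GST-tagged P. falciparum DNA-binding domains expressed in E. coli. Bound protein was picked up with Alexa488 anti-GST antibody and scanned at 488 nm.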

Row | Sequence | gcPBM binding intensity (ln)
1 | ATGTATATATATTTGTGTACATATTTAGGAAATAAA [XGTACX_site2904] | 11.6 ± 1
2 | ATAAAAATAAAAAGATGTACGTATTTTTTTTTTTTT [XGTACX_site5329] | 11.6 ± 0.91
3 | AAAAATATTAAAAGGCGTACAATACCTGTATGCAAC [XGTACX_site6069] | 11.6 ± 1
4 | GAAACGTTTTTGAGTAGTACACACACAATAAGGATG [XGTACX_site6809] | 11.7 ± 1.1
5 | ATATATATATATGTGTGTACTTATTTATTTATTTGT [XGTACX_site549] | 11.5 ± 1
6 | GAATAAATAAGATACGTACACACATATACAAAATAT [CACACA_site3660] | 11.7 ± 1.1
7 | AATAATTTCCAAAAATGTACATATATTTACATATAT [XGTACX_site1790] | 10.9 ± 0.52
8 | ATATATTGAACATATTGTACATTTTGTTAATATTTT [XGTACX_site7622] | 10.7 ± 0.43
9 | GTATAAAAAAATAAAAGTACAAAAAAAAAAGACTGA [XGTACX_site186] | 11.4 ± 0.77
10 | AAGGTATAGAAACACACACACGTGAATATAGTTTAA [CACACA_site5109] | 10.01 ± 0.028
11 | TATTATGTATGTATATGTACGTATCTTATTTTATTT [XGTACX_site5008] | 11.3 ± 0.76
12 | GTAATAATTTTTTGTAGTACACAAAAATTCATATTT [XGTACX_site2699] | 11.7 ± 1.1
13 | TATATACATATATGTACACACATTACAGATGTACAT [CACACA_site966] | 11.7 ± 0.93
14 | TAATATGAAATGTGTACACACGCACCCACAAAAAAA [CACACA_site8949] | 11.8 ± 0.93
15 | ATGTATATTTTTAAAAGTACAGAATTTTCATATGAA [XGTACX_site5754] | 11.3 ± 0.93
16 | ATTATAAGAAGGGGGGGTACATAAATATAAATGTAT [XGTACX_site5624] | 11.9 ± 0.95
17 | CAGAAATATTAATGCTGTACGGAATACATATATTTT [XGTACX_site539] | 10.9 ± 0.6
18 | CCAAAAAATATATGTAGTACTACATTATTAAATATG [XGTACX_site5128] | 11.6 ± 0.83
19 | AACATATAAAAATGTGCACACACACCCATATATATA [CACACA_site1525] | 10.4 ± 0.3
20 | TATATATACATATACACACACACACCCATATATATA [CACACA_site2246] | 10.1 ± 0.2
21 | AAGGAACTATAATATACACACATAAGTGTACTTATA [CACACA_site7816] | 11.5 ± 1
22 | ATATAAACACTGAATGCATGCACATATATATATATA [TGCATGCA_site940] | 10.2 ± 0.26
23 | ATTTATGAAAAGTAAAGTACACACAGGAAAAAAAAA [XGTACX_site3564] | 11.4 ± 0.72
24 | TTTGTGTGTACGCGTGTGCACATTTTTTTTTTTTTT | 11.7 ± 0.92

Row | Sequence | gcPBM binding intensity (ln)
25 | ATATATTTAATTTATGGTACACATAATTTTTTTAGA [XGTACX_site848] | 11.2 ± 0.79
26 | ATTTTTTTTTAATGCAAAAGGTGATGATCGGTCATA [CACACA_negctrl_site959] | 10.2 ± 0.35
27 | ATAAATACACACAAGTGTACATACTTCTATAAATAT [XGTACX_site1845] | 11.3 ± 0.96
28 | TAATAATAAATAAAATGTACATATGAACAAATAAGT [XGTACX_site6710] | 11.3 ± 0.61
29 | AATGAAGACTTTTTTACACACTTCATATCTTATAGA [CACACA_site7046] | 9.99 ± 0.028
30 | TTCTATATTATATATGCATGTGTTATTCTTATTTTC [TGCATGCA_site92] | 9.87 ± 0.057
31 | ATTTATATTACAAAAAGTACACACATAAATAAATAC [XGTACX_site1827] | 11.6 ± 0.92
32 | AATTTATGTTTTAAAAGTACTTTTCTAATTTATAAA [XGTACX_site1593] | 11.1 ± 0.72
33 | ATGTGATATAAGTACACACACATATGTATTTATAAC [CACACA_site6942] | 11.5 ± 0.8
34 | AGTAATAAATTTTATACATGCATAAAAAAAAAAAAA [TGCATGCA_site661] | 9.72 ± 0.27
35 | AATTTACATATATATTGTACATTTATGTATATATAT [XGTACX_site4186] | 10.7 ± 0.52
36 | TCTATAAAGGAATATACACACATATATATATATATA [CACACA_site410] | 9.9 ± 0.32
37 | TTGTGTCATATATTTTGTAATCAAAATAATTTTATT [TGCATGCA_negctrl_site307] | 10.1 ± 0.37
38 | AAAATTTTTTACTTTACACACATTTTGTATATTTTG [CACACA_site1730] | 9.98 ± 0.23
39 | ATATATATATATATATGTACATATGTTAATCTGCAT [XGTACX_site1068] | 11.2 ± 0.7
40 | TAGTATTGTAAAAAAAAAAAAGAAAAAAAAAAAAAA [CACACA_negctrl_site977] | 9.68 ± 0.15
41 | TTTATATGTATTAAGTGTACACATATAATGTGTTTG [XGTACX_site6629] | 11.5 ± 0.86
42 | AAGTATAAATTAAAATGTACTTATAAAAAAAAAGAA [XGTACX_site7028] | 11.2 ± 0.72
43 | TAATATTCAATTATACGTACACATATATATATATAT [XGTACX_site4245] | 11.8 ± 1.1
44 | ATATATATATACATACGTACACACAAATATTAAAAT [XGTACX_site4007] | 11.6 ± 1.2
45 | TATAAATATAAATACTGTACATTATATTATATAATA [XGTACX_site2480] | 11 ± 0.71
46 | TGGCACTAAAAAAATAAACACACAGATTTATATAAT [CACACA_site8386] | 9.81 ± 0.18
47 | TTTATTATTATATTATTTTAATTTTTCTTTAGTACA [GTGCAC_negctrl_site392] | 10.29 ± 0.099
48 | ATAAATATACCAATCGGTACACATTTATACAAACAA [XGTACX_site7484] | 11 ± 0.64

Row | Sequence | gcPBM binding intensity (ln)
49 | TTATTAAAACAAAATGTACACACATATAATTTAATG [CACACA_site8193] | 11.3 ± 0.73
50 | ATAAAAAAAATAAAAAGTACAAAAAAAAAAAATGGA [XGTACX_site136] | 11.3 ± 0.71
51 | TGGTCTTTTAAACAAAAATATAAATTTTTAAATATG [CACACA_negctrl_site392] | 9.94 ± 0.23
52 | TATATTTATATAATATGTACATATTTTTTAATATTT [XGTACX_site3834] | 11.2 ± 0.72
53 | AATTTTTATTTGTACACACATACATATATATTATAT [CACACA_site993] | 11.4 ± 0.83
54 | CATAAAAATGGATACACACACATAATATATATATAT [CACACA_site3619] | 10.2 ± 0.3
55 | TGTTTATTTTTAAAAAGTACATATTTAAAAAACTTC [XGTACX_site271] | 11.4 ± 1
56 | TGCACAAAATTATGCACACACCTAAAATTAATTTTT [CACACA_site5596] | 10.2 ± 0.21
57 | AAATTATTTCTTTGCGCATGTAGCTTTTATACTATT [TGCATGCA_site819] | 9.98 ± 0.16
58 | AGTATAACTTTTGCGCGTACACACATTTATCCTCTT [XGTACX_site429] | 11.6 ± 0.72
59 | ACATTCATAAAAAAAAGTACATTTTTTATAAAAGAA [XGTACX_site6197] | 11.4 ± 0.75
60 | GTTAATATTTTTGGGGGTACTTAAAAAAAAAAAAAA [XGTACX_site1477] | 11.7 ± 0.91
61 | ACAAAATGTAGAAAATGTACAAAATTAACAAAAGAA [XGTACX_site5019] | 10.7 ± 0.3
62 | TATATATCCATGTGTACACACAAAAAAAAATAAAGT [CACACA_site7107] | 11.7 ± 0.93
63 | ATTATATTATATATATGTACATATATATATCATAAT [XGTACX_site1] | 11.1 ± 0.66
64 | TATAAAATATAAATTTGTACATATAAAATATTTTAT [XGTACX_site7462] | 10.8 ± 0.53
65 | ATAATATAATAAACGTGTACACAATTAAATTATTAT [XGTACX_site3491] | 11.8 ± 0.76
66 | TAGAATAATCTATAAACACACAAACACAACAAAAGA [CACACA_site7861] | 10.3 ± 0.32
67 | GTTGTTATATAAAGGAGTACATAATAACACAAATAT [XGTACX_site615] | 11.7 ± 1.2
68 | GAGAAAAGGAAATTCACACATATAAAGAAAGATCTA [CACACA_site5420] | 9.865 ± 0.064
69 | ATCTGACAAAAGTGTACACATATATATATATATATA [CACACA_site4814] | 11.7 ± 1.2
70 | ATACATAAATTTTGTACACACAAAAAAAAAAAAGCT [CACACA_site1351] | 11.2 ± 0.87
71 | GGGGGCTTTTATAAAAGTACAAAATGAATAAAAATT [XGTACX_site2393] | 11.4 ± 0.97
72 | ATATATATAATAAATACACACATTTATATAGATAAA [CACACA_site3254] | 9.925 ± 0.092

Row | Sequence | gcPBM binding intensity (ln)
73 | TGTAGTTTTTATTTATGTACGCATAACATAATTTAA [XGTACX_site104] | 11.6 ± 0.7
74 | AAATATATATTCATGTGTACACACAAAAAAAAATAA [XGTACX_site4552] | 11.6 ± 0.84
75 | TATTTTTTTTTTATATGTACATAATTTCAAATAAAT [XGTACX_site7747] | 11.4 ± 0.83
76 | TATAATATAAAAATGAGTACATAGATAATAATATTT [XGTACX_site2376] | 11.3 ± 0.74
77 | ATGAAAATTATAAAGTGTACATATAGAAACATTTAC [XGTACX_site8047] | 11.4 ± 0.99
78 | ATATATATATAGTGTTGTACATTTAAAAATAATATA [XGTACX_site2627] | 11.2 ± 0.78
79 | TTAAAATTAAAAATAGGTACACATATGAACAAGGAC [XGTACX_site1180] | 11.5 ± 0.78
80 | TCTTATTATAAAAGGAGTACATCAATTAGATGTTCC [XGTACX_site8465] | 11.6 ± 1
81 | ATATGAAATATATGTAGTACACATAATTAAAAGTAG [XGTACX_site6490] | 11.7 ± 0.86
82 | AAATAAAATTTTATGTGTACGCAAAAAGTTGTAAGC [XGTACX_site8911] | 11.9 ± 1.3
83 | TTTTTCATAAAAAAATAAAAAAAATTAACATAGAAA [XGTACX_negctrl_site11] | 9.95 ± 0.26
84 | TAAGAAATAAATAGTACACACATAGACACCCACCCA [CACACA_site8429] | 11.7 ± 0.8
85 | AAAAAAAAAAAAAAAAGTACACATCATTTTATGAAA [XGTACX_site1402] | 11.7 ± 0.76
86 | TTGTAATTATTAAACACACACAAAATATATATAATA [CACACA_site2523] | 10.3 ± 0.18
87 | TGTACAAATATGTACACACACACATATTTATTTATA [CACACA_site6419] | 11.5 ± 0.95
88 | AGTTTAAATTAAATTACACACTACGAATAATATATT [CACACA_site7811] | 9.895 ± 0.007
89 | GATCATTTAAAATAAGTAATATTTTTTTTACTTTTG [TGCATGCA_negctrl_site602] | 9.62 ± 0.26
90 | TTTTTCTTACATGAGTGTACACACTTTTTTTCAGAA [XGTACX_site138] | 11.7 ± 0.83
91 | TTTTTTAACCTTTTATGTACACAATATTTAACATTT [XGTACX_site1170] | 11.6 ± 0.95
92 | AGTTTGATTTTTTCTTATAATATATTATTATATATT [CACACA_negctrl_site376] | 9.975 ± 0.021
93 | AACAATTATTGTAATGCATGCACTGAATATAGAAAG [TGCATGCA_site889] | 10.2 ± 0.18
94 | GCATAAGAAATAAATAGTACACACATAGACACACAC [XGTACX_site3095] | 11.6 ± 0.85
95 | TATGTGTAATATTTTTGTACAGAAAAAAAAAAAAAA [XGTACX_site7075] | 10.8 ± 0.77
96 | TTTTTTTTTATAAGGTGTACGTAAAATGTGTAGGTC [XGTACX_site3585] | 11.6 ± 0.82
